Measurements taken from PubChem BioAssay (EPA / NIEHS).
Where “and” joins values, the source holds several entries; their conditions need not be identical. Equal entries are not always repeated. Results filed as inconclusive are left out. Calls of active or inactive are those of the source. How the source made its calls: active means hit-call score of the fitted dose curve at least 0.9, where 1 is the maximum; inconclusive means response in the unintended direction; inactive means score below 0.9.

Key:
[1] = ACEA_ER_AUC_viability: ACEA Biosciences xCELLigence Real-Time Cell Analysis on Estrogen Receptor Agonism for Viability (AID 2283782);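 further: hit means loss of impedance signal meaning reduced cell growth or viability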
In short: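 T-47D; phenol red-free RPMI1640 + 10% CS-FBS; 8 conc., 1:4 serial, max 100 uM final, ≤0.5% DMSO; n = 2; continuous exposure; impedance monitored to 80 h post-dose; AUC vs DMSO.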

[2] = ACEA_AR_agonist_AUC_viability: ACEA Biosciences xCELLigence Real-Time Cell Analysis on Androgen Receptor Agonism for Viability (AID 2283775)
In short: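 Read-out is area under the impedance curve at 80 h post-dose in 22Rv1 cells, with DMSO as baseline and signal loss taken as reduced viability. Compounds ran in duplicate from 100 uM final.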

[3] = ACEA_AR_antagonist_AUC_viability: ACEA Biosciences xCELLigence Real-Time Cell Analysis on Androgen Receptor Antagonism for Viability (AID 2283776);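 further: 22Rv1 human prostate cancer cells growing on impedance electrode plates; area under impedance growth curve at 80 h after dosing as viability; hits lower the growth signal relative to DMSO meaning cytotoxicity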
In short: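 Real-time electrical impedance tracks 22Rv1 proliferation after continuous compound exposure (top 100 uM final, 1:4 steps, 8 concentrations). The 80 h area-under-curve serves as the cytotoxicity readout relative to DMSO.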

[4] = ATG_M_06_XSP2: Attagene TRANS-FACTORIAL Multi-Species (XSP2) HepG2 Assay for M06 Transcription Factor (Internal Marker) (AID 2283811);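 further: internal background marker reporter mRNA measured by RT-PCR and capillary electrophoresis; hits are increases in signal above the DMSO baseline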
In short: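 HepG2, multiplexed reporter transfection; 24 h dosing; AR stimulated with 3 nM 6-alpha-fluorotestosterone + 1.5 nM norgestrel; RNA → RT-PCR → 6-FAM primer extension → HpaI → CE. Positive direction vs DMSO.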

[5] = tested on: turtle Estrogen Receptor (ERa), gene 101933533; assay: ATG_trERa_XSP2: Attagene TRANS-FACTORIAL Multi-Species (XSP2) HepG2 Assay for turtle Estrogen Receptor (ERa) (AID 2283812);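 further: human HepG2 liver cells transiently expressing turtle ERa-Gal4 chimeric receptor; actives raise reporter signal above DMSO so AC50 reflects agonist activity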
In short: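 HepG2 cells transiently transfected with GAL4-UAS reporter units expressing turtle ERa-Gal4 chimera. Reporter mRNA measured after 24 h dosing by RT-PCR, fluorescent labelling and capillary electrophoresis; gain of signal fitted versus DMSO.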

[6] = target: AR (gene 367) (UniProt P10275); assay: ACEA_AR_agonist_80hr: ACEA Biosciences xCELLigence Real-Time Cell Analysis on Androgen Receptor Agonism for Proliferation (AID 2283783);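 further: hits increase impedance growth signal above DMSO baseline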
AR (gene 367), sequence (P10275 whole entry, looked up): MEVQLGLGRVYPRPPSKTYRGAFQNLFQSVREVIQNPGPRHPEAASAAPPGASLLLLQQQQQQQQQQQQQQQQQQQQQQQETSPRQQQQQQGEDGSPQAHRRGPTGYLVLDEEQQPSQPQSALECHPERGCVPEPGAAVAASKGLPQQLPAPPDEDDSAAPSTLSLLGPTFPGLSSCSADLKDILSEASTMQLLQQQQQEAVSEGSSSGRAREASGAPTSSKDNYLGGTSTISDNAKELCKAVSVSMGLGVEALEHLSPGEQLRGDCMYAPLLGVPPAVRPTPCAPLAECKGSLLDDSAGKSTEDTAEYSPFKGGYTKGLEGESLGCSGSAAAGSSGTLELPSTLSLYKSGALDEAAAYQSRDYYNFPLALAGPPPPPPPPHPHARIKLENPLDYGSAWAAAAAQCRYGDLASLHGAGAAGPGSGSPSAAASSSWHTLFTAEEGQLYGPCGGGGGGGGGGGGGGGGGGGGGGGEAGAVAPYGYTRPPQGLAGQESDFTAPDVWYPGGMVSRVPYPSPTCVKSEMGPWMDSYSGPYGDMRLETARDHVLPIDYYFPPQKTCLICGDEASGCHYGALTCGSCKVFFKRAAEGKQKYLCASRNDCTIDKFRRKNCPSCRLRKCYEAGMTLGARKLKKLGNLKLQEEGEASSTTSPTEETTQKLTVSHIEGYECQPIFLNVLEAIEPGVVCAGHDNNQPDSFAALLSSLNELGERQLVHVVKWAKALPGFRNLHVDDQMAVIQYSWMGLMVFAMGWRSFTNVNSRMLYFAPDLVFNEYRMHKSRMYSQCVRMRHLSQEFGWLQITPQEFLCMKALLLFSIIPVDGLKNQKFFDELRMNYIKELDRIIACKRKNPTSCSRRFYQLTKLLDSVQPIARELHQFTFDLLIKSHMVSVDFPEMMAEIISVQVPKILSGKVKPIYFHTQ
In short: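 Androgen-driven proliferation in 22Rv1 cells is tracked as electrical impedance, taken 80 h after continuous exposure to compound (eight concentrations, 1:4 steps, maximum 100 uM final). Activity is fitted in the positive direction with DMSO as baseline.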

[7] = target: AR (gene 367) (UniProt P10275); assay: ACEA_AR_antagonist_80hr: ACEA Biosciences xCELLigence Real-Time Cell Analysis on Androgen Receptor Antagonism for Proliferation (AID 2283787);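 further: 22Rv1 human prostate cancer cells with growth followed by electrical impedance; hits lower the impedance growth signal relative to DMSO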
In short: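 Growth-kinetic antagonist readout in 22Rv1 cells, taken 80 h after continuous compound exposure. Activity fitted as signal loss relative to DMSO negative control.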

Q: For `FC(F)(F)C(F)(F)C(F)(F)C(F)(F)C(F)(F)C(F)(F)C(F)(F)C(F)(F)CCS`, which outcome [1] is on record?
A: inactive

Q: With `CC(CCl)OP(=O)(OC(C)CCl)OC(C)CCl` (configuration not stated) as the compound, how does the outcome [2] read?
A: inactive

Q: And the outcome [3]?
A: inactive

Q: For `O=C(O)C(F)(OC(F)(F)C(F)(OC(F)(F)C(F)(F)C(F)(F)F)C(F)(F)F)C(F)(F)F` (configuration not stated), which outcome [1] is on record?
A: inactive

Q: With `C#C[C@]1(O)CC[C@H]2[C@@H]3CCc4cc(OC)ccc4[C@H]3CC[C@@]21C` as the compound, how does the outcome [2] read?
A: inactive

Q: And the outcome [3]?
A: inactive

Q: What about the outcome [4] of the same compound?
A: inactive

Q: What about the AC50 [5] of the same compound?
A: 0.21 nM (active) and 0.082 nM (active)

Q: Which outcome [2] does the source give for `CC/C=C\CCOC(C)=O` here?
A: inactive

Q: And the outcome [3]?
A: inactive

Q: What about the outcome [1] of the same compound?
A: inactive

Q: What does the source list for `C1COCCN1`?
A: outcome [2]: inactive; outcome [3]: inactive; outcome [1]: inactive

Q: Which outcome [2] does the source give for `CNC(=S)NC` here?
A: inactive

Q: What about the outcome [3] of the same compound?
A: inactive

Q: What about the outcome [6] of the same compound?
A: inactive

Q: And the outcome [7]?
A: inactive

Q: Which outcome [1] does the source give for `O=S(=O)(OCC(F)F)C(F)(F)F` here?
A: inactive

Q: With `CCCCC(CC)COP(=O)(O)OCC(CC)CCCC` (configuration not stated) as the compound, how does the outcome [3] read?
A: inactive

Q: And the AC50 [1]?
A: 79.2 µM (active)

Q: With `O=C(O)C(F)(F)C(F)(F)F` as the compound, how does the outcome [1] read?
A: inactive

Q: For `CCCCCCC(C)OC(=O)CCCCC(=O)OC(C)CCCCCC` (configuration not stated), which outcome [3] is on record?
A: inactive

Q: And the outcome [6]?
A: inactive

Q: And the outcome [7]?
A: inactive

Q: Which outcome [1] does the source give for `CC(=O)Nc1ccc(N=Nc2cc(C)ccc2O)cc1` here?
A: inactive

Q: Which AC50 [1] does the source give for `O[Si](c1ccccc1)(c1ccccc1)c1ccccc1` here?
A: 196 µM (active)
